35 compounds from the supplement of paper PMC4840960 can be followed below.

Experiment [1] deals with E18 rat cortical neuron-glia co-culture. Briefly: fiber score / MBP score (myelination specific beyond OL differentiation) (ratio); higher = more myelination-specific MBP alignment. The conditions noted are these: treatment time: 8 days (DIV5-DIV13). The essentials:
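Papain-dissociated primary E18 rat cortical co-cultures, plated at 20,000 cells/well on poly-d-lysine/laminin 96-well plates, were exposed to library compounds at 1 or 5 µM in myelination medium between DIV5 and DIV13. Following fixation in 4 % paraformaldehyde, cultures were stained for MBP, Olig2 and DAPI, and four 10X fields per well were analysed in duplicate wells. Values are the ratio of fiber score (continuous MBP fiber length per Olig2+ nucleus) to MBP score (thresholded MBP area × intensity per Olig2+ nucleus).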

For experiment [2] the test system is unchanged. The experiment is described as follows: myelination (MBP fiber length per Olig2+ nucleus), % of 1 µM DAPT response (DMSO = 0) (% of DAPT); higher = more myelination, active = 50 or more. The conditions noted are these: treatment time: 8 days (DIV5-DIV13). The essentials: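 Myelination, expressed as continuous straight MBP fiber length per Olig2+ nucleus, was normalised to 0.1 % DMSO as 0 and a 1 µM positive control as 100. The cultures were primary E18 rat cortical co-cultures dissociated with papain and plated at 20,000 cells/well on poly-d-lysine/laminin-coated 96-well plates. They received library compounds at 1 or 5 µM in myelination medium between DIV5 and DIV13. Analysis covered four 10X fields per well in duplicate wells after 4 % paraformaldehyde fixation and immunostaining for MBP and Olig2 with DAPI.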

± gives the standard deviation of the averaged measurements. Some results are limits rather than exact numbers.

Take `CC(C)[C@H](N)C(=O)OCCOCn1cnc2c(=O)nc(N)[nH]c21` [Valaciclovir]: the “fiber score / MBP score” value in experiment [1] (1 µM) was found to be 0.731; in experiment [1] (5 µM), 0.774. In addition, the myelination in experiment [2] (1 µM) was -21.7 (inactive); in experiment [2] (5 µM), -19 (inactive).
With `CC(C)[N+]1(C)[C@@H]2CC[C@H]1C[C@@H](OC(=O)C(CO)c1ccccc1)C2` (stereo partly specified) [Ipratropium], the “fiber score / MBP score” value in experiment [1] (1 µM) is 0.783; in experiment [1] (5 µM), 1.52. Moreover, the figures for the myelination in experiment [2] (1 µM) and in experiment [2] (5 µM) were 0.204 (inactive) and 32.8 (inactive), respectively.
Regarding `CCCNCC(O)COc1ccccc1C(=O)CCc1ccccc1` (stereo unspecified) [Propafenone], the “fiber score / MBP score” value stood at 0.873 in experiment [1] (1 µM) and 0.376 in experiment [1] (5 µM). Also, the myelination in experiment [2] (1 µM) is -1.52 (inactive); in experiment [2] (5 µM), -22.4 (inactive).
Take `CCCc1nc(C(C)(C)O)c(C(=O)O)n1Cc1ccc(-c2ccccc2-c2nnn[nH]2)cc1` [Olmesartan]: the “fiber score / MBP score” value turned out to be 0.778 in experiment [1] (1 µM) and 0.698 in experiment [1] (5 µM). Moreover, the values for the myelination in experiment [2] (1 µM) and in experiment [2] (5 µM) were -32.2 (inactive) and -45 (inactive), respectively.
Take `COc1cc(/C=C/c2ccc(O)cc2)cc(OC)c1` [Pterostilbene]: the “fiber score / MBP score” value worked out at 0.637 in experiment [1] (1 µM) and 0.668 in experiment [1] (5 µM). In addition, the myelination was -13.8 (inactive) in experiment [2] (1 µM) and -12.2 (inactive) in experiment [2] (5 µM).
Turning to `Cc1cccc(C)c1OCC(C)N` (stereo unspecified) [Mexiletine], the “fiber score / MBP score” value in experiment [1] (1 µM) stood at 0.887; in experiment [1] (5 µM), 0.965. Besides, the myelination is 8.19 (inactive) in experiment [2] (1 µM) and 8.07 (inactive) in experiment [2] (5 µM).
Take `CC(=O)S[C@@H]1CC2=CC(=O)CC[C@]2(C)[C@H]2CC[C@@]3(C)[C@@H](CC[C@@]34CCC(=O)O4)[C@H]12` [Spironolactone]: the “fiber score / MBP score” value was 0.765 in experiment [1] (1 µM) and 1.22 in experiment [1] (5 µM). For the same compound, the myelination in experiment [2] (1 µM) was -5.5 (inactive); in experiment [2] (5 µM) it was 6.33 (inactive).
Regarding `C[C@H](CCC(=O)O)[C@H]1CC[C@H]2[C@@H]3C(=O)C[C@@H]4CC(=O)CC[C@]4(C)[C@H]3CC(=O)[C@]12C` [Dehydrocholic Acid], the “fiber score / MBP score” value in experiment [1] (1 µM) is 0.477; in experiment [1] (5 µM), 0.662. The myelination is -18.3 (inactive) in experiment [2] (1 µM) and -14.2 (inactive) in experiment [2] (5 µM).
Consider `CN(C)CCC(c1ccc(Cl)cc1)c1ccccn1` (stereo unspecified) [Chlorpheniramine], for which the “fiber score / MBP score” value in experiment [1] (1 µM) was 0.721 ± 0.13; in experiment [1] (5 µM) it was 0.471 ± 0.094. For the same compound, the myelination was -9.68 (inactive) in experiment [2] (1 µM) and -17.7 (inactive) in experiment [2] (5 µM).
The matching figures for `CN1CCN(c2nc3cc(C(F)(F)F)ccc3n3cccc23)CC1`: 0.707, 0.682, -2.34 (inactive) and -20.7 (inactive).
For `Cc1nc2n(c(=O)c1CCN1CCC(c3noc4cc(F)ccc34)CC1)CCCC2` [Risperidone], in that order: 0.936, 0.565, -7.71 (inactive) and -15.1 (inactive).
For the compound `CC(c1cc2ccccc2s1)N(O)C(N)=O` (stereo unspecified) [Zileuton], the “fiber score / MBP score” value in experiment [1] (1 µM) is 0.599; in experiment [1] (5 µM) it was 0.628. Besides, the myelination in experiment [2] (1 µM) was -6.73 (inactive); in experiment [2] (5 µM), -19.1 (inactive).
For `CN(C)CCc1c[nH]c2ccc(Cn3cncn3)cc12` [Rizatriptan], the “fiber score / MBP score” value in experiment [1] (1 µM) came out at 0.516; in experiment [1] (5 µM), 0.414. The figures for the myelination in experiment [2] (1 µM) and in experiment [2] (5 µM) were -15 (inactive) and -20.4 (inactive), respectively.
For `CC(Cc1ccccc1)(NC(=O)CN)c1ccccc1` (stereo unspecified) [Remacemide], in that order: 0.793, 0.749, -12.4 (inactive) and -7.33 (inactive).
The matching figures for `OCc1cccnc1` [Nicotinyl Alcohol]: 0.641, 0.687, -10.3 (inactive) and -10.1 (inactive).
As to `CN1CCC(=C2c3ccccc3C=Cc3ccccc32)CC1` [Cyproheptadine], the “fiber score / MBP score” value in experiment [1] (1 µM) was 0.58; in experiment [1] (5 µM) it was 0.686. For the same compound, the myelination in experiment [2] (1 µM) is -14.7 (inactive); in experiment [2] (5 µM), -1.4 (inactive).
For `CCCOc1ccc(C(=O)OCCN(CC)CC)cc1N` [Proxymetacaine], in that order: 1.15, 0.433, 13.3 (inactive) and -12.1 (inactive).
As to `CCOc1cc(N)c(Cl)cc1C(=O)NCC1CN(Cc2ccc(F)cc2)CCO1` (stereo unspecified) [Mosapride], the “fiber score / MBP score” value in experiment [1] (1 µM) was determined as 0.736; in experiment [1] (5 µM), 0.556. The myelination was -41.5 (inactive) in experiment [2] (1 µM) and -56.5 (inactive) in experiment [2] (5 µM).
Turning to `CC1Cc2ccccc2N1NC(=O)c1ccc(Cl)c(S(N)(=O)=O)c1` (stereo unspecified) [Indapamide], the “fiber score / MBP score” value was found to be 0.911 in experiment [1] (1 µM) and 1.31 in experiment [1] (5 µM). Besides, the myelination in experiment [2] (1 µM) is -4.93 (inactive); in experiment [2] (5 µM), 6.67 (inactive).
As to `NNC(=O)c1ccncc1` [Isoniazid], the entries for the “fiber score / MBP score” value in experiment [1] (1 µM) and in experiment [1] (5 µM) were 0.85 and 0.914, respectively. Further, the myelination in experiment [2] (1 µM) is -1.03 (inactive); in experiment [2] (5 µM) it was 0.697 (inactive).
For `CCN1CCC[C@H]1CNC(=O)c1c(O)c(Cl)cc(Cl)c1OC` [Raclopride], in that order: 1.05, 0.709, 18.4 (inactive) and -30.6 (inactive).
In the case of `CN1CCc2cc(Cl)c(O)cc2C(c2ccccc2)C1` (stereo unspecified), the “fiber score / MBP score” value in experiment [1] (1 µM) is 0.959; in experiment [1] (5 µM), 0.975. The myelination was -8.8 (inactive) in experiment [2] (1 µM) and -9.82 (inactive) in experiment [2] (5 µM).
On to `Cc1cccc(CN2CCN(C(c3ccccc3)c3ccc(Cl)cc3)CC2)c1` (stereo unspecified) [Meclizine], for which the “fiber score / MBP score” value in experiment [1] (1 µM) was 0.439. Moreover, the myelination was -29.8 (inactive) in experiment [2] (1 µM) and < -51.3 (inactive) in experiment [2] (5 µM).
In the case of `COc1cccc2c1C(=O)c1c(O)c3c(c(O)c1C2=O)C[C@@](O)(C(=O)CO)C[C@@H]3O[C@H]1C[C@H](N)[C@H](O)[C@H](C)O1` [Adriamycin], the myelination in experiment [2] (1 µM) is < -51.2 (inactive).
`Cc1c(C(=O)NN2CCCCC2)nn(-c2ccc(Cl)cc2Cl)c1-c1ccc(I)cc1`: the “fiber score / MBP score” value in experiment [1] (1 µM) was determined as 0.94. The myelination in experiment [2] (1 µM) is 17.6 (inactive).
Regarding `OCCN1CCN(CCCN2c3ccccc3Sc3ccc(Cl)cc32)CC1` [Perphenazine], the “fiber score / MBP score” value in experiment [1] (1 µM) was 0.338. In addition, the myelination in experiment [2] (1 µM) is -21.7 (inactive).
Consider `CCCCCNC(=N)N/N=C/c1c[nH]c2ccc(OC)cc12` [Tegaserod], for which the “fiber score / MBP score” value in experiment [1] (1 µM) came out at 0.56. Besides, the myelination in experiment [2] (1 µM) is -17.1 (inactive).
On to `C[C@@H]1C[C@H]2[C@@H]3CCC4=CC(=O)C=C[C@]4(C)[C@@]3(F)[C@@H](O)C[C@]2(C)[C@@]1(O)C(=O)CO` [Dexamethasone], for which, in experiment [1] (1 µM), the “fiber score / MBP score” value stood at 0.824. Besides, the values for the myelination in experiment [2] (1 µM) and in experiment [2] (5 µM) were -36.6 (inactive) and < -84.9 (inactive), respectively.
Regarding `OCCN1CCN(CCCN2c3ccccc3Sc3ccc(C(F)(F)F)cc32)CC1` [Fluphenazine], in experiment [1] (1 µM), the “fiber score / MBP score” value amounted to 0.784. Moreover, the myelination in experiment [2] (1 µM) was 3 (inactive); in experiment [2] (5 µM), < -37.3 (inactive).
In the case of `CCN(CC)CCOc1ccc(C(=C(Cl)c2ccccc2)c2ccccc2)cc1` [Clomiphene], the “fiber score / MBP score” value in experiment [1] (1 µM) came out at 0.64. Moreover, in experiment [2] (1 µM), the myelination is -33.9 (inactive).
In the case of `CC(C)c1ccc2c(c1)c(SC(C)(C)C)c(CC(C)(C)C(=O)O)n2Cc1ccc(Cl)cc1`, the “fiber score / MBP score” value in experiment [1] (1 µM) came out at 1.1. The myelination is -5.83 (inactive) in experiment [2] (1 µM) and < -35.1 (inactive) in experiment [2] (5 µM).
For the compound `CN(C)CCOc1ccc(/C(=C(/CCCl)c2ccccc2)c2ccccc2)cc1` [Toremifene], the “fiber score / MBP score” value in experiment [1] (1 µM) worked out at 0.889. In experiment [2] (1 µM), the myelination was 3.19 (inactive).
Regarding `COc1cccc2c1C(=O)c1c(O)c3c(c(O)c1C2=O)C[C@@](O)(C(=O)CO)C[C@@H]3O[C@H]1C[C@H](N)[C@H](O)[C@H](C)O1` [Doxorubicin], the myelination in experiment [2] (5 µM) was < -69.3 (inactive).
For `Cc1cccc(C)c1NC(=O)C(C)N` (stereo unspecified) [Tocainide], the “fiber score / MBP score” value in experiment [1] (1 µM) came out at 0.776. In experiment [2] (1 µM), the myelination is -15 (inactive).
Turning to `CN1CCN(C2=Nc3cc(Cl)ccc3Nc3ccccc32)CC1` [Clozapine], the “fiber score / MBP score” value in experiment [1] (1 µM) turned out to be 0.395. The myelination in experiment [2] (1 µM) was -14.8 (inactive).
